Data on 40 compounds can be found in PubChem BioAssay.

As a reminder, the viability is a read-out of living cells in per cent, often relative to untreated cells.

The assay is described as follows: MRP1 drug-resistance reversers in H69AR cells – cell-based, doxorubicin co-treatment, pilot screen (AID 601). The settings on record: H69AR cells + 2 uM doxorubicin, CellTiter-Glo, 72 h; measured here: viability with 2 uM doxorubicin; at 10 µM; stronger effect = lower value. A general note: In ATP-based viability assays light output follows the ATP content of the culture.
Take `CCC1CCCCN1c1nc(-c2ccncc2)nc2ccccc12` (stereo not given): the viability amounted to 55%.

For `Cc1nc(NC(=O)c2ccccc2)sc1-c1csc(NCc2ccco2)n1`, the viability came out at 62.7%.

Consider `COc1ccc(OCCN2C(=O)NC(C)(c3ccc(C)cc3)C2=O)cc1` (stereo not given), for which the viability is 94.9%.

Consider `Cc1cc(S(=O)(=O)N2CCN(c3ncccn3)CC2)ccc1-n1cnnn1`, for which the viability came to 93.7%.

For the compound `O=C(NCC(=O)N(c1cccnc1)C(C(=O)NC1CCCCC1)c1cccnc1)c1ccco1` (stereo not given), the viability is 99.9%.

With `CCOC(=O)Nc1nnc(-c2ccccc2OC)s1`, the viability came out at 93.3%.

On to `CCc1nnc(SCc2cn3c(C)cc(C)nc3n2)n1N`, for which the viability is 92.2%.

As for `CCOc1cc(/C=N/n2cnnc2)cc(Br)c1O`, the viability was 91.8%.

On to `COc1ccc(Nc2nc(Nc3ccc(OC)cc3)nc(-n3[nH]c(=O)c(C)c3C)n2)cc1`, for which the viability amounted to 11%.

As for `CC(O)c1cc2c(cc1NC(=O)c1cnn3c1NC(c1ccco1)CC3C(F)(F)F)OCO2` (stereo not given), the viability came out at 85.9%.

Consider `CC(C)n1nc(C(=O)Nc2nc3ccc(S(C)(=O)=O)cc3s2)c2ccccc2c1=O`, for which the viability came out at 72%.

`CC(CC(=O)NCc1ccccc1)C1CCCO1` (stereo not given): the viability was found to be 91.2%.

Turning to `CCCCn1cnc2c(c1=O)c1nc3ccccc3nc1n2Cc1ccc2c(c1)OCO2`, the viability was determined as 74.3%.

As to `COc1ccc(-n2nnnc2SCC(=O)c2ccc(O)c(O)c2)cc1`, the viability turned out to be 76.6%.

Turning to `CCN(CC)CCn1c(OC)cc(=O)[nH]c1=O`, the viability came to 99.9%.

As for `O=C(c1ccco1)N1CCN(c2nc(C(F)(F)F)nc3c2nnn3Cc2ccccc2)CC1`, the viability came out at 75.8%.

As to `O=C(O)c1ccc(NC(=O)c2cccs2)cc1`, the viability amounted to 79.7%.

For `NS(=O)(=O)c1cc2c(cc1C(F)(F)F)NCNS2(=O)=O`, the viability amounted to 101%.

For the compound `Cc1ccc(CCNC(=O)C2CCC(=O)N2C2CCCC2)cc1` (stereo not given), the viability worked out at 81.9%.

With `COc1cccc(NS(=O)(=O)c2ccc3[nH]cc(C(=O)NC4CC4)c(=O)c3c2)c1`, the viability came to 85.7%.

As for `CCn1cc(C(=O)O)c(=O)c2ccc(C)nc21`, the viability is 100%.

`Cc1nc2ccc(S(=O)(=O)NCC(=O)N3CCc4ccccc4C3)cc2s1`: the viability turned out to be 86.6%.

As to `c1coc(CN2CN=C(Nc3nc4ccccc4s3)NC2)c1`, the viability worked out at 96.5%.

Turning to `COc1cc(NS(=O)(=O)c2ccc(N)cc2)nc(OC)n1`, the viability was determined as 88.4%.

Consider `Cc1ccc2nc3c(cc(C(=O)NCC4CCCO4)n3C)c(=O)n2c1` (stereo not given), for which the viability was 87.1%.

For `COc1ccc2c(c1)c(CC(=O)OCC(=O)O)c(C)n2C(=O)c1ccc(Cl)cc1`, the viability is 90.9%.

Take `CCCn1cnc2c(cnn2-c2ccc(F)cc2)c1=O`: the viability came to 97.3%.

On to `CCN(CCO)C(=O)CC(c1ccccc1)c1cc(Br)ccc1O` (stereo not given), for which the viability is 97%.

Turning to `COc1cc2c(cc1OC)C(/C(C#N)=N\O)=NC(C)(C)C2`, the viability is 91.6%.

For `O=C(O)COc1cccc(NC(=O)C2CCCO2)c1` (stereo not given), the viability came to 104%.

For `CN1CCN(C(=O)c2ccc3c(=O)n(CCc4ccccc4)c(=S)[nH]c3c2)CC1`, the viability is 56.3%.

With `CN(CCNC(=O)c1ccc(N2CCCC2=O)cc1)CCc1ccccc1`, the viability turned out to be 92.6%.

`COc1cccc(OCC(=O)Nc2ccccc2C(N)=O)c1`: the viability was 83.9%.

With `CN1CC=C2C(C#N)=C(N)C(C#N)(C#N)C(c3cccc(Cl)c3Cl)C2C1` (stereo not given), the viability turned out to be 60.1%.

On to `Cn1c(C(=O)OC(C(=O)NC2CCCC2)c2cccnc2)cc2sccc21` (stereo not given), for which the viability is 92.6%.

On to `Cc1ccc(NC(=O)COC(=O)c2ccn(C)n2)cc1`, for which the viability was found to be 79.4%.

With `FC(F)(F)c1ccc(Sc2nnc(-c3cccs3)n2CC2CCCO2)nc1` (stereo not given), the viability was 88.4%.

As to `COc1ccc(-n2c(SCC(=O)N3CCCCC3C)nnc2-c2cccnc2)cc1` (stereo not given), the viability is 91.1%.

For `CCOC(=O)c1ccc(N(CC(=O)NC2CCCC2)C(=O)CNC(=O)c2ccco2)cc1`, the viability came out at 92.4%.

With `COC(=O)c1ccccc1NC(=O)C1CCN(S(=O)(=O)c2cc(C)ccc2OC)CC1`, the viability was 92.3%.
